Measurements from PubChem BioAssay (EPA / NIEHS).
The source made the active and inactive calls. The calls were made as follows: active = hit-call score of the fitted dose curve at least 0.9, where 1 is the maximum; inactive = score below 0.9.

read-out: Epidermal growth factor receptor (EGFR), EGFR (gene 1956); test: BSK_hDFCGF_EGFR: BioMAP Diversity Plus: hDFCGF Assay for Epidermal growth factor receptor (EGFR) Biomarker Activity (AID 2283057); details: primary human foreskin fibroblasts; actives raise or lower the signal
Protocol: BSK_hDFCGF is a cell-based, multiplexed-readout assay that uses foreskin fibroblast, a human skin primary cell, with measurements taken at 24 hours after chemical dosing in a 96-well plate.BSK_hDFCGF_EGFR is an assay component measured in the BSK_hDFCGF assay. It measures EGFR antibody related to regulation of gene expression using ELISA technology.Data from the assay component BSK_hDFCGF_EGFR was analyzed into 1 assay endpoint. This assay endpoint, BSK_hDFCGF_EGFR, was analyzed with bidirectional fitting relative to DMSO as the negative control and baseline of activity. Using a type of binding reporter, gain or loss-of-signal activity can be used to understand changes in the signaling as they relate to the gene EGFR. Furthermore, this assay endpoint can be referred to as a primary readout, because this assay has produced multiple assay endpoints where this one serves a signaling function. To generalize the intended target to other relatable targets, this assay endpoint is annotated to the kinase intended target family, where the subfamily is receptor tyrosine kinase.
The levels of cell surface (or secreted, indicated by the prefix "s") biomarker endpoints were measured by ELISA. Overt cytotoxicity to cells in confluent adherent cultures (all systems other than the BT system) was assessed by measuring total protein levels using sulforhodamine B (SRB) staining in parallel cultures at the time of biomarker measurements, indicated as SRB endpoints. For proliferation assays for adherent cell types, individual cell types are cultured at sub-confluence and relative cell numbers quantified by SRB staining at time points optimized for each system (48 h: 3C and CASM3C systems; 72 h: BT and HDF3CGF systems; 96 h: SAg system). SRB was performed by staining cells with 0.1% SRB after fixation with 10% TCA and reading wells at 560 nm.Viability and proliferation of PBMC (T cells) was quantified by Alamar Blue reduction for the SAg and BT systems. For PBMC viability (referred to as PBMC Cytotoxicity within the assay endpoint names), cells were plated (75,000/well in a 96-well plate) and then chemical samples added for 1 h before addition of activators, SEB and TSST-1 (20 ng/mL final concentration each). Cells were incubated for 90 h. Then, Alamar Blue (20 uL/well) (Invitrogen, Cat DAL1100) was added for 6 h, and the plates were read with a fluorescence microplate reader at 546/580 nm (excitation/emission). For PBMC proliferation, cells were plated and activated as above but incubated for only 16 h prior to addition of Alamar Blue. Plates were read after 6 h.

Question: `c1ccc(OP(Oc2ccccc2)Oc2ccccc2)cc1` was tested. Which outcome did it give?
Answer: inactive

Question: For `Cc1ccc([N+](=O)[O-])cc1C`, which outcome is on record?
Answer: inactive

Question: `CC(C)(C)c1ccccc1OP(=O)(Oc1ccccc1)Oc1ccccc1` was tested. Which AC50 did it give?
Answer: 13.5 µM (active)

Question: For `CCNc1nc(Cl)nc(NC(C)(C)C)n1`, which outcome is on record?
Answer: inactive

Question: For `OCC(F)(F)OC(F)(F)C(F)(F)OC(F)(F)CO`, which outcome is on record?
Answer: inactive

Question: For `O=C(O)C(F)(F)C(F)(F)C(=O)O`, which outcome is on record?
Answer: inactive

Question: `CCOP(=S)(Oc1ccc([N+](=O)[O-])cc1)c1ccccc1` (stereo not given) was tested. Which outcome did it give?
Answer: inactive

Question: For `O=C(O)C1C(C(=O)O)C2(Cl)C(Cl)=C(Cl)C1(Cl)C2(Cl)Cl` (stereo not given), which outcome is on record?
Answer: inactive

Question: With `COP(=O)(CCC(=O)NCO)OC` as the compound, how does the outcome read?
Answer: inactive

Question: `CCCCOCCOP(=O)(OCCOCCCC)OCCOCCCC` was tested. Which outcome did it give?
Answer: inactive

Question: For `OCC(F)(F)OC(F)(F)C(F)(F)OC(F)(F)C(F)(F)OC(F)(F)CO`, which outcome is on record?
Answer: inactive

Question: With `CCOP(=S)(S)OCC` as the compound, how does the outcome read?
Answer: inactive

Question: With `CCCN(CCC)c1c([N+](=O)[O-])cc(C(C)C)cc1[N+](=O)[O-]` as the compound, how does the AC50 read?
Answer: 20 µM (active)

Question: Which outcome does the source give for `CCC1(c2ccccc2)C(=O)N=C(O)NC1=O` (stereo not given) here?
Answer: inactive

Question: `C=CC(=O)OCC(F)(F)C(F)F` was tested. Which outcome did it give?
Answer: inactive

Question: `CCCCC(CC)COC(=O)c1c(Br)c(Br)c(Br)c(Br)c1C(=O)OCC(CC)CCCC` (stereo not given) was tested. Which outcome did it give?
Answer: inactive

Question: Which outcome does the source give for `Nc1ccc([N+](=O)[O-])cc1Cl` here?
Answer: inactive

Question: Which outcome does the source give for `Cc1c([N+](=O)[O-])cc2c(c1[N+](=O)[O-])C(C)(C)CC2(C)C` here?
Answer: inactive

Question: How did the outcome turn out when `CC(C)(C)c1ccc(O)cc1` was run?
Answer: inactive

Question: With `CSC(C)(C)C=NO` as the compound, how does the outcome read?
Answer: inactive

Question: For `OCC(F)(F)OC(F)(F)C(F)(F)OC(F)(F)C(F)(F)OC(F)(F)F`, which outcome is on record?
Answer: inactive

Question: For `O=C(O)C(Cl)Cl`, which outcome is on record?
Answer: inactive

Question: With `Cc1cccc(N)c1` as the compound, how does the outcome read?
Answer: inactive

Question: Which outcome does the source give for `CCCCN(CCCC)N=O` here?
Answer: inactive

Question: `O=[N+]([O-])c1ccc(Cl)c(Cl)c1` was tested. Which outcome did it give?
Answer: inactive

Question: Which outcome does the source give for `O=C(O)C(F)(F)OC(F)(F)C(F)(F)OC(F)(F)F` here?
Answer: inactive

Question: `O=P(Oc1ccccc1)(Oc1ccccc1)Oc1ccccc1` was tested. Which outcome did it give?
Answer: inactive

Question: `CN(C)C(=O)Cl` was tested. Which outcome did it give?
Answer: inactive

Question: Which outcome does the source give for `CC(C)(C)OOC(C)(C)C` here?
Answer: inactive

Question: How did the AC50 turn out when `ClC(Cl)=C(c1ccc(Cl)cc1)c1ccccc1Cl` was run?
Answer: 4.82 µM (active)

Question: For `O=P(OCC(Br)CBr)(OCC(Br)CBr)OCC(Br)CBr` (stereo not given), which outcome is on record?
Answer: inactive

Question: With `N#Cc1c(-c2ccc(Cl)cc2)[nH]c(C(F)(F)F)c1Br` as the compound, how does the outcome read?
Answer: inactive

Question: With `CCC(C)(C)c1ccc(O)cc1` as the compound, how does the outcome read?
Answer: inactive

Question: How did the outcome turn out when `CCOC(=O)c1ccccc1C(=O)OCC` was run?
Answer: inactive

Question: `CCOP(=S)(OCC)SCS(=O)(=O)CC` was tested. Which outcome did it give?
Answer: inactive

Question: Which outcome does the source give for `N#Cc1cc([N+](=O)[O-])ccc1N` here?
Answer: inactive

Question: How did the outcome turn out when `CCN(CC)c1ccccc1` was run?
Answer: inactive

Question: With `Nc1cc2c3c(c1)C(c1ccccc1)=N[C@@H](NC(=O)c1cccnc1)C(=O)N3CC2` as the compound, how does the outcome read?
Answer: inactive

Question: `[N-]=[N+]=[N-]` was tested. Which outcome did it give?
Answer: inactive

Question: How did the outcome turn out when `CCOP(=S)(NC(C)C)Oc1ccccc1C(=O)OC(C)C` (stereo not given) was run?
Answer: inactive
